Screening data (PubChem BioAssay)
Efflux pump inh – inhibitors of Candida efflux pumps in yeast, primary screen, S. cerevisiae, Nile Red, multiplex; S. cerevisiae Candida pump triplex; inhibition, % at 10 µM; actives 0.44% (n = 330,000);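 active = plate passing quality check with inhibition over a set limit, or well fluorescence over plate mean plus 4 SD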;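 also: Nile Red retained in pooled yeast measured as flow cytometry median fluorescence; higher means more Nile Red kept so more efflux inhibition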
NR5A2 inv ag – LRH-1 (NR5A2) inverse agonists, primary screen, cell-based, luminescence, HEK293T, StAR-luciferase reporter. Nuclear receptor subfamily 5 group A member 2 (Homo sapiens), O00482. LRH-1 transfected, 24 h. inhibition, % at 3.6 µM. actives 0.13% (n = 360,000). AID 602396, 2012;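 active = inhibition above the mean inhibition of all tested compounds plus 3 SD, cut at about 73% in these data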
NR2F2 inh – NR2F2 transcriptional activity inhibitors, primary screen, cell-based, luciferase reporter, HEK293T, luminescence | inhibition, % at 8.6 µM | HEK293T NGFI-A luciferase reporter | actives 0.7% (n = 370,000);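 active = inhibition above a per-plate cutoff, mean inhibition of test wells between control levels plus 3 SD, cut at about 38% in these data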;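 also: cells cotransfected with COUP-TFII expression vector driving the NGFI-A reporter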
SRC2 inh – inhibition of GAL4-SRC2 driven luciferase reporter, primary screen, SRC2 inhibitor project, cell-based, luminescence; actives 0.17% (n = 370,000); HEK293 GAL4-SRC2 luciferase reporter; AID 651957, 2012; inhibition, % at 9 µM; Nuclear receptor coactivator 2 (Homo sapiens), Q15596;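 active = inhibition above the mean inhibition of all tested compounds plus 3 SD, set per campaign, cut at about 52% in these data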
NCOA1 inh – SRC1 coactivator transcriptional activity inhibitors, primary screen, cell-based, luminescence. Nuclear receptor coactivator 1 (Homo sapiens), Q15788. HEK293 GAL4-SRC1 luciferase reporter. inhibition, % at 3.6 µM. actives 0.12% (n = 360,000). AID 588354, 2011;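 active = inhibition above the campaign mean plus 3 SD, with each screening campaign given its own cutoff, cut at about 60% in these data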
Target sequence (Q15788 whole entry, looked up, the tested form may be a part): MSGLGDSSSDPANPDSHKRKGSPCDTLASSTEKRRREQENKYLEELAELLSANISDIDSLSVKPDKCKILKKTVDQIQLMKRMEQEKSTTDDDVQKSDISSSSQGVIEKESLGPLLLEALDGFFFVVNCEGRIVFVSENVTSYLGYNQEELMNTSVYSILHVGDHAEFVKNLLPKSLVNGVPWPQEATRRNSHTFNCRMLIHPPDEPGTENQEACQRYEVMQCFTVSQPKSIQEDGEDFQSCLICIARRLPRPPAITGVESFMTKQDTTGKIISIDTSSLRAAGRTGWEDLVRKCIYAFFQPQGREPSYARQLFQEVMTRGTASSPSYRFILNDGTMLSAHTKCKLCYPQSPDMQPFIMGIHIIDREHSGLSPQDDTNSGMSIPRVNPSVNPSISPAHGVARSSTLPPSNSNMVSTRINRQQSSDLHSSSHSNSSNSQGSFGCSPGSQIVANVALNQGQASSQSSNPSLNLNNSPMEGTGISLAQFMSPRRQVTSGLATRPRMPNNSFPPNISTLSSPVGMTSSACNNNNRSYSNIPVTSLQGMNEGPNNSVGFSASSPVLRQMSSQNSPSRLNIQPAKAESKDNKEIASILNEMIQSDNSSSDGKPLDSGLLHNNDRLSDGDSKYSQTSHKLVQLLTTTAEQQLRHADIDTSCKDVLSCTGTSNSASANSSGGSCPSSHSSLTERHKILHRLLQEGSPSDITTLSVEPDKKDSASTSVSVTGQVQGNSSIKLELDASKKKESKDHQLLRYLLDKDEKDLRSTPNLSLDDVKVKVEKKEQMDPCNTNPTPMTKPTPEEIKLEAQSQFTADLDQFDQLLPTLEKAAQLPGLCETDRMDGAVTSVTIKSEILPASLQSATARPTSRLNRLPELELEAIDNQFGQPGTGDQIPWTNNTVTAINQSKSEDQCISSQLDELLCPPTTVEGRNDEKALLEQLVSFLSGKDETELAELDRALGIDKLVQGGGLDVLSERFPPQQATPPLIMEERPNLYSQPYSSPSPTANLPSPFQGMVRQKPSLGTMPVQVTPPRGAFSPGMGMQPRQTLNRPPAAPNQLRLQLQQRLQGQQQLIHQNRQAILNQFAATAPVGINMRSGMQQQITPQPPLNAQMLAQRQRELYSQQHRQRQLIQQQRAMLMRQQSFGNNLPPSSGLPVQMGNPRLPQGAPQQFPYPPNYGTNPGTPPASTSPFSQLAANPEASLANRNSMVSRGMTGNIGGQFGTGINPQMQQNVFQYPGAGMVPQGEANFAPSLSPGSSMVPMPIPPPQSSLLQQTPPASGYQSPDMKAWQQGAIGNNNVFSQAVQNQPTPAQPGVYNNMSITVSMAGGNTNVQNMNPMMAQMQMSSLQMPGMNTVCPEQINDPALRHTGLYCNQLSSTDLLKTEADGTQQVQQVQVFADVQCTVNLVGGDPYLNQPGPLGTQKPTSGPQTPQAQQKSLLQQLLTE
SRC3 inh – SRC3 coactivator transcriptional activity inhibitors, primary screen, cell-based, luminescence; Nuclear receptor coactivator 3 (Homo sapiens), Q9Y6Q9; actives 0.17% (n = 360,000); HEK293 GAL4-SRC3 luciferase reporter; inhibition, % at 3.6 µM;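 active = inhibition above a per-campaign cutoff, the mean of all compounds plus 3 SD, cut at about 60% in these data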;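 also: higher means less SRC3-driven luciferase light from the GAL4 reporter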
Yeast cmpd fluor – compound fluorescence in yeast efflux pump counter-screen | fluorescence ratio to DMSO, % at 10 µM | actives 4% (n = 1,700) | shares compounds with Efflux pump inh | AID 588517 | S. cerevisiae AD/pABC3, flow cytometry;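 active = fluorescence ratio to DMSO above its plate's cutoff, the plate mean ratio plus 5 SD, cut at about 210% in these data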;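 also: unstained yeast with no Nile Red so the signal is compound autofluorescence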
CaMdr1 efflux inh – inhibitors of Candida albicans Mdr1 efflux, confirmation, flow cytometry, singleplex, Cherry Pick1 set. inhibition, % at 10 µM. AID 588518, 2011. actives 1% (n = 1,700). S. cerevisiae AD/CaMDR1, Nile Red efflux. shares compounds with Efflux pump inh; in the data active = inhibition above about 26%;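 also: higher means more Nile Red retained so more efflux inhibition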
Cdr2 pump inh – inhibitors of Candida albicans Cdr2 efflux pump, confirmation, S. cerevisiae AD/CaCDR2, flow cytometry, cherry pick 1, singleplex | Nile Red retention ratio vs DMSO, % at 10 µM | AID 588520, 2011 | shares compounds with Efflux pump inh | actives 4% (n = 1,700) | Nile Red retention; in the data active = Nile Red retention ratio vs DMSO above about 190%;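 also: higher ratio means more blocking of Cdr2 efflux of the dye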
Cdr1 pump inh – inhibitors of Candida albicans Cdr1 efflux pump, confirmation, S. cerevisiae AD/CaCDR1, flow cytometry, cherry pick 1, singleplex. shares compounds with Efflux pump inh. Nile Red efflux. inhibition, % at 10 µM. actives 1% (n = 1,700);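 active = inhibition above the screen-wide mean plus twice its standard deviation, cut at about 32% in these data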
Large screens that a line does not name were inactive (follow-up assays come after a bar, where shown); ! = repeats disagree. Sampled rows, rich in hits. Any-hit rate of the full collection: about 1.2%.

Cn1cccc1/C=C1\SC(=S)N(NC(=O)c2ccc(F)cc2)C1=O	none | Yeast cmpd fluor inactive | CaMdr1 efflux inh inactive | Cdr2 pump inh inactive | Cdr1 pump inh inactive
Cc1ccccc1CN1CCCCC(NC(=O)c2ccccc2C)C1=O (centres undefined)	none (no result: Efflux pump inh, NR5A2 inv ag, NCOA1 inh, SRC3 inh)
CC(/C=C1\SC(=S)N(NC(=O)c2ccncc2)C1=O)=C\c1ccccc1	none | Yeast cmpd fluor inactive | CaMdr1 efflux inh inactive | Cdr2 pump inh inactive | Cdr1 pump inh inactive
COc1ccc(Cc2noc(CN3CCN(Cc4cccc(Cl)c4)CC3)n2)cc1OC	none
COc1ccc(CNC(=O)C(=O)NCC2OCCN2S(=O)(=O)c2ccc(OC)cc2)cc1 (centres undefined)	none | Yeast cmpd fluor inactive | CaMdr1 efflux inh inactive | Cdr2 pump inh inactive | Cdr1 pump inh inactive
CCc1noc(C)c1C(=O)OC(C)C(=O)c1c(C)[nH]c2ccccc12 (centres undefined)	none
COc1ccc(-c2nc3ccccc3c(=O)n2CCOc2cc(C)ccc2C)cc1	Efflux pump inh 0.7 | Yeast cmpd fluor inactive | CaMdr1 efflux inh inactive | Cdr2 pump inh inactive | Cdr1 pump inh inactive
CC(/C=C1\SC(=S)N(NS(=O)(=O)c2ccc(C)cc2)C1=O)=C\c1ccccc1	none | Yeast cmpd fluor inactive | CaMdr1 efflux inh inactive | Cdr2 pump inh inactive | Cdr1 pump inh inactive
COc1ccc(-c2nc3ccccc3c(=O)n2CCOc2ccc(C)cc2C)cc1	Efflux pump inh 0.7 | Yeast cmpd fluor inactive | CaMdr1 efflux inh inactive | Cdr2 pump inh inactive | Cdr1 pump inh inactive
CC(=O)n1cc(N(C(=O)CCl)c2ccccc2)c2ccccc21	none
CCN1CCCC1CNS(=O)(=O)c1cc(Br)cc2c1N(C(=O)C1CC1)CC2 (centres undefined)	Efflux pump inh 20 | Yeast cmpd fluor inactive | CaMdr1 efflux inh inactive | Cdr2 pump inh inactive | Cdr1 pump inh inactive
CC(=O)Nc1ccc(Nc2ccc(S(=O)(=O)C(F)(F)F)cc2[N+](=O)[O-])cc1	none
O=C(O)Cc1ccc(NC(=O)c2ccc(NC(=O)c3ccco3)cc2)cc1	Efflux pump inh 10.6 | Yeast cmpd fluor inactive | CaMdr1 efflux inh inactive | Cdr2 pump inh inactive | Cdr1 pump inh inactive
COc1cc(/C=C/C(=O)c2ccc(O)cc2)ccc1OCC#N	Efflux pump inh 11 | Yeast cmpd fluor inactive | CaMdr1 efflux inh inactive | Cdr2 pump inh inactive | Cdr1 pump inh inactive
COC(=O)c1sc(NC(=O)COc2cccc(C)c2)nc1C	none
COc1cc(N)ccc1Cc1ccc(N)cc1OC	Efflux pump inh 0.5 | Yeast cmpd fluor inactive | CaMdr1 efflux inh inactive | Cdr2 pump inh inactive | Cdr1 pump inh inactive
Cc1ccc(NC(=S)NCc2cccn2C)cc1	Efflux pump inh 1.2 | Yeast cmpd fluor inactive | CaMdr1 efflux inh inactive | Cdr2 pump inh inactive | Cdr1 pump inh inactive
O=C(CCCN1C(=O)/C(=C/c2ccccc2Cl)SC1=S)NNC(=O)c1ccc(Cl)cc1	Efflux pump inh 0.6, SRC2 inh 58 | Yeast cmpd fluor inactive | CaMdr1 efflux inh inactive | Cdr2 pump inh inactive | Cdr1 pump inh inactive
COc1ccc(NC(=O)N2CCC(c3ccccc3)C2)c(OC)c1 (centres undefined)	none
O=C(NCc1ccccc1Cl)C(=O)NCC1OCCN1S(=O)(=O)c1ccc(F)cc1 (centres undefined)	none
COc1cc(/C=C2\SC(=Nc3ccccc3OC)NC2=O)ccc1O	Efflux pump inh 0.6 | Yeast cmpd fluor inactive | CaMdr1 efflux inh inactive | Cdr2 pump inh inactive | Cdr1 pump inh inactive
O=C(O)c1ccc(-c2ccc(/C=c3/sc4nc5ccccc5n4c3=O)o2)cc1Cl	Efflux pump inh 0.8 | Yeast cmpd fluor inactive | CaMdr1 efflux inh inactive | Cdr2 pump inh inactive | Cdr1 pump inh inactive
O=C(Nc1ccc2nc3n(c(=O)c2c1)CCCCC3)c1cc([N+](=O)[O-])ccc1F	Efflux pump inh 0.7 | Yeast cmpd fluor inactive | CaMdr1 efflux inh inactive | Cdr2 pump inh inactive | Cdr1 pump inh inactive
O=C(NCC(=O)N1CCC(N2CCCCC2)CC1)C1CCCCC1	none
CN(C)Cc1c(O)ccc2c1O/C(=C\C=C\c1ccccc1)C2=O	Efflux pump inh 0.6 | Yeast cmpd fluor inactive | CaMdr1 efflux inh inactive | Cdr2 pump inh inactive | Cdr1 pump inh inactive
COc1ccc(-c2sc3ccccc3c2-c2ccc(OCCN(C)C)cc2)cc1	none | Yeast cmpd fluor inactive | CaMdr1 efflux inh inactive | Cdr2 pump inh inactive | Cdr1 pump inh inactive
O=C(CN1C(=O)CCSc2ccccc21)Nc1ccc2c(c1)OCO2	none | Yeast cmpd fluor inactive | CaMdr1 efflux inh inactive | Cdr2 pump inh inactive | Cdr1 pump inh inactive
Cc1cccc(NC(=O)CCNS(=O)(=O)c2cc(Br)cnc2N)c1C	none
O=C(O)c1ccccc1N/C=C\[N+](=O)[O-]	Efflux pump inh 0.7 | Yeast cmpd fluor inactive | CaMdr1 efflux inh inactive | Cdr2 pump inh inactive | Cdr1 pump inh inactive
COc1ccc(C(=O)NCc2ccc(Cl)c(Cl)c2)cc1OC	Efflux pump inh 11 | Yeast cmpd fluor inactive | CaMdr1 efflux inh inactive | Cdr2 pump inh inactive | Cdr1 pump inh inactive
COc1ccc(Nc2nnc(Cc3ccccc3)c(=O)[nH]2)c(OC)c1	Efflux pump inh 0.5 | Yeast cmpd fluor inactive | CaMdr1 efflux inh inactive | Cdr2 pump inh inactive | Cdr1 pump inh inactive
O=C1C2C3C=CC(C4CC34)C2C(=O)N1Cc1ccccc1 (centres undefined)	Efflux pump inh 0.9 | Yeast cmpd fluor inactive | CaMdr1 efflux inh inactive | Cdr2 pump inh inactive | Cdr1 pump inh inactive
O=C(O)CC(NC(=O)c1cccc(F)c1)c1ccc(OC2CCCC2)cc1 (centres undefined)	none
CC(/C=C/c1ccccc1)=N\Nc1nc(C)cc(C)n1	Efflux pump inh 5.5 | Yeast cmpd fluor inactive | CaMdr1 efflux inh inactive | Cdr2 pump inh inactive | Cdr1 pump inh inactive
CCOc1ccc(S(=O)(=O)N(C(=O)c2ccco2)c2cc3sc(=O)oc3c3ccccc23)cc1	Efflux pump inh 2.0 | Yeast cmpd fluor inactive | CaMdr1 efflux inh inactive | Cdr2 pump inh inactive | Cdr1 pump inh inactive
O=C1C(Cc2cccc([N+](=O)[O-])c2)SC(=Nc2ccccc2)N1c1ccccc1 (centres undefined)	Efflux pump inh 13 | Yeast cmpd fluor inactive | CaMdr1 efflux inh inactive | Cdr2 pump inh inactive | Cdr1 pump inh inactive
O=c1c2cc(N3CCOCC3)ccc2[nH]c(=S)n1CCCN1CCCCC1	Efflux pump inh 0.6 | Yeast cmpd fluor inactive | CaMdr1 efflux inh inactive | Cdr2 pump inh inactive | Cdr1 pump inh inactive
COc1ccc(-c2nc3ccccc3c(=O)n2CC(C)C)cc1	none
